Where “and” joins values, the source holds several entries; their conditions need not be identical. Equal values may be shown once. Results filed as inconclusive are left out. Where a call stands in place of a potency, no number is given. Some structures have more than one record in an assay (separate samples or runs), and their calls can disagree. Calls of active or inactive are those of the source. Unless noted, calls come from the whole dose curve; as a rule, active = well fitted curve in the direction sought with a large enough effect in the repeat runs; inconclusive = weak or mixed curves; inactive = no such curve, though single readings can be large; an effect the other way counts as inactive or inconclusive. Non-standard residues stand in square brackets, D forms with d. Residues, ends and D or L forms follow the SMILES beside them. Orn = NCCC[C@H](N)C(=O)O
Legend:
[1] = qHTS assay to identify small molecule antagonists of the thyroid receptor (TR) signaling pathway - cell viability counter screen (AID 743064); note: nearly all actives have a fitted effect of over 50% in size; note: potency is the fitted concentration of half-maximal effect
In short: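 Plate GH3.TRE-Luc cells; incubate 4 h at 37 °C; add compound, then T3 to 1 nM final; incubate 23.5 h; add CellTiter-Fluor; incubate 30 min at 37 °C, 5% CO2; read fluorescence.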

[2] = qHTS assay to identify small molecule antagonists of the thyroid receptor (TR) signaling pathway (AID 743065); note: nearly all actives have a fitted effect of over 55% in size; note: potency is the fitted concentration of half-maximal effect
In short: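 GH3.TRE-Luc rat pituitary cells (two TREs driving luciferase) were dosed with compound, then stimulated with 1 nM T3 (final) for 23.5 h at 37 C. ONE-Glo luminescence was the read-out, with CellTiter-Fluor fluorescence as the cytotoxicity counter-screen.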

[3] = tested on: thyroid hormone receptor (rat, GH3 cells); assay: qHTS assay to identify small molecule agonists of the thyroid receptor (TR) signaling pathway (AID 743066; calls by dose curve; note: potency is the fitted concentration of half-maximal effect)
[4] = qHTS assay to identify small molecule antagonists of the estrogen receptor alpha (ER-alpha) signaling pathway - cell viability counter screen (AID 743074; calls by dose curve; note: nearly all actives have a fitted effect of over 45% in size; note: potency is the fitted concentration of half-maximal effect)
[5] = qHTS assay to identify small molecule antagonists of the estrogen receptor alpha (ER-alpha) signaling pathway using the BG1 cell line - cell viability counter screen (AID 743081);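 note: compound given together with 17beta-estradiol as the ER stimulus; nearly all actives have a fitted effect of over 45% in size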; note: potency is the fitted concentration of half-maximal effect
[6] = target: Aromatase (Homo sapiens) (UniProt P11511); assay: qHTS assay to identify aromatase inhibitors (AID 743083); note: nearly all actives have a fitted effect of over 55% in size; note: potency is the fitted concentration of half-maximal effect
Aromatase (Homo sapiens), sequence (P11511 whole entry, looked up): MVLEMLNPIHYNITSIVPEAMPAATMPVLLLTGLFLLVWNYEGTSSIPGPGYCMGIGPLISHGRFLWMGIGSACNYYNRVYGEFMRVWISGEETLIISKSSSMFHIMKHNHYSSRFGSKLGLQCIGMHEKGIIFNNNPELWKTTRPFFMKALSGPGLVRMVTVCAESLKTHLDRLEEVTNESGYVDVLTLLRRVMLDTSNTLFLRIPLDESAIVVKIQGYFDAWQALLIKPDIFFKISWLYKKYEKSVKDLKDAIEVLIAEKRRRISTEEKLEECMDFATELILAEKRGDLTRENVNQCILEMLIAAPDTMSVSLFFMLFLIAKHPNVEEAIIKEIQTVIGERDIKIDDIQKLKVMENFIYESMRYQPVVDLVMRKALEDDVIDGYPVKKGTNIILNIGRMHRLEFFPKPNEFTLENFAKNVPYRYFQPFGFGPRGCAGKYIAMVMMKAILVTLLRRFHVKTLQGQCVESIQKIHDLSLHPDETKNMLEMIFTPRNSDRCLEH

[7] = target: Estrogen receptor (Homo sapiens) (UniProt P03372); assay: qHTS assay to identify small molecule agonists of the estrogen receptor alpha (ER-alpha) signaling pathway (AID 743075; calls by dose curve)
Estrogen receptor (Homo sapiens), sequence (P03372 whole entry, looked up): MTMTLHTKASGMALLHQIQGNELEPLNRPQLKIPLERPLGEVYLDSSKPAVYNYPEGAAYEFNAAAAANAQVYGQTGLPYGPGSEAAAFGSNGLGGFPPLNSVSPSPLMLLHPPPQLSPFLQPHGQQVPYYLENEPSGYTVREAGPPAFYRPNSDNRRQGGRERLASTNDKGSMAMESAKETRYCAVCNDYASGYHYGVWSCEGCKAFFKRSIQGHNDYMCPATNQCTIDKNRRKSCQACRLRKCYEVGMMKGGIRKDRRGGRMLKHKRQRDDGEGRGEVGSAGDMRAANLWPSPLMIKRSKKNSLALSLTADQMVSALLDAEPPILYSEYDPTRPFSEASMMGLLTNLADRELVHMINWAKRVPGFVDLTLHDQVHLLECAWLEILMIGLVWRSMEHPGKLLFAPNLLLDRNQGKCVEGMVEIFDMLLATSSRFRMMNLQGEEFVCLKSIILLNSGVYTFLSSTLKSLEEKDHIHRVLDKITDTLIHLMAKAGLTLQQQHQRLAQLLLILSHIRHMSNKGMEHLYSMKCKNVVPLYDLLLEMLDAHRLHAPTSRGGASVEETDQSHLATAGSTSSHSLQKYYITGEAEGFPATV

[8] = qHTS assay to identify small molecule antagonists of the estrogen receptor alpha (ER-alpha) signaling pathway using the BG1 cell line (AID 743080; calls by dose curve;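 note: BG1 cells stimulated with 17beta-estradiol alongside compound; nearly all actives have a fitted effect of over 25% in size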; note: potency is the fitted concentration of half-maximal effect)
In short: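 Seeding, 24 h rest, compound transfer from DMSO, 17beta-estradiol addition, 21.5 h incubation, CellTiter-Fluor (30 min, 37 C), then ONE-Glo (30 min, room temperature): this sequence was run on BG1-Luc-4E2 reporter cells.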

[9] = target: Estrogen receptor (Homo sapiens) (UniProt P03372); assay: qHTS assay to identify small molecule antagonists of the estrogen receptor alpha (ER-alpha) signaling pathway (AID 743069; active = well fitted curve in the direction sought with a large enough effect in the signal ratio in the repeat runs, not every such curve was filed as active; the % refers to the signal ratio)
In short: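 In this cell-based reporter format, GripTite HEK293 cells harbouring ER-alpha-UAS-bla were grown overnight with 2% charcoal-stripped FBS, dosed with DMSO-dissolved compounds, then challenged with 17beta-estradiol. After 18 hr at 37C, beta-lactamase activity was detected by FRET fluorescence.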

[10] = target: Estrogen receptor (Homo sapiens) (UniProt P03372); assay: qHTS assay to identify small molecule agonists of the estrogen receptor alpha (ER-alpha) signaling pathway using the BG1 cell line (AID 743079); note: nearly all actives have a fitted effect of over 20% in size

| Structure (SMILES) | Potency [1] | Potency [2] | Potency [3] | Potency [4] | Potency [5] | Potency [6] | Potency [7] | Potency [8] | Potency [9] | Potency [10] |
| --- | --- | --- | --- | --- | --- | --- | --- | --- | --- | --- |
| CCCC(CCC)C(=O)OC1C[C@H]2CC[C@@H](C1)[N+]2(C)C (stereo not given in full) | inactive | inactive | inactive | inactive | inactive | inactive |  |  |  |  |
| Cc1cc(Br)ccc1NC(=O)CCl | 21.7 µM (active) | 19.3 µM (active) | inactive |  |  | 30.6 µM (active) | inactive |  |  |  |
| CN1CCN(CCCN2c3ccccc3Sc3ccc(C(F)(F)F)cc32)CC1 | 10.6 µM (active) | 9.44 µM (active) | inactive |  | inactive | 26.6 µM (active) |  |  |  |  |
| CSCC[C@H](NC(=O)[C@H](Cc1ccc(OS(=O)(=O)O)cc1)NC(=O)[C@@H](N)CC(=O)O)C(=O)NCC(=O)N[C@@H](Cc1c[nH]c2ccccc12)C(=O)N[C@@H](CCSC)C(=O)N[C@@H](CC(=O)O)C(=O)N[C@@H](Cc1ccccc1)C(N)=O | inactive | inactive | inactive and 11.9 µM (active) | inactive | inactive | inactive |  |  |  |  |
| C=N[C@@H](C(=O)N[C@@H]1C(=O)N2[C@@H]1SC(C)(C)[C@@H]2C(=O)O)c1ccccc1 | inactive | inactive | inactive | inactive | inactive | inactive |  |  |  |  |
| CNCC(=O)N[C@@H](CCCN=C(N)N)C(=O)N[C@H](C(=O)N[C@@H](Cc1ccc(O)cc1)C(=O)N[C@H](C(=O)N[C@@H](Cc1cnc[nH]1)C(=O)N1CCC[C@H]1C(=O)N[C@@H](C)C(=O)O)C(C)C)C(C)C | inactive | inactive | inactive | inactive | inactive | inactive |  |  |  |  |
| CON=C1C[C@]2(C[C@@H]3C[C@@H](C/C=C(\C)C[C@@H](C)/C=C/C=C4\CO[C@@H]5[C@H](O)C(C)=C[C@@H](C(=O)O3)[C@]45O)O2)O[C@H](/C(C)=C/C(C)C)[C@H]1C | 5.31 µM (active) | 3.76 µM (active) and 5.31 µM (active) |  | 6.01 µM (active) and 23.9 µM (active) |  | inactive |  |  |  |  |
| CN(C[C@@H](CC[N+]12CCC(C3CCCCC3)(CC1)CC2)c1ccc(Cl)c(Cl)c1)C(=O)c1cc(C(F)(F)F)cc(C(F)(F)F)c1 | 21.7 µM (active) | 27.3 µM (active) |  | 49 µM (active) |  | 61.1 µM (active) |  |  |  |  |
| CO[C@H]1C[C@@H]2CC[C@@H](C)[C@@](O)(O2)C(=O)C(=O)N2CCCC[C@H]2C(=O)O[C@H]([C@H](C)C[C@@H]2CC[C@@H](O)[C@H](OC)C2)CC(=O)[C@H](C)C=C(C)[C@@H](O)[C@@H](OC)C(=O)[C@H](C)C[C@H](C)/C=C/C=CC=C1C | 15 µM (active) and 9.44 µM (active) | 15 µM (active) |  | 23.9 µM (active) | 23.7 µM (active) and 3.76 µM (active) | 2.11 µM (active) | inactive | 3.8 nM (active) and 7.5 nM (active) |  |  |
| O=P(O)(O)OP(=O)(O)OP(=O)(O)O | inactive |  | inactive | inactive | inactive | inactive | inactive | inactive | inactive | inactive |
| CCC(C)(C)c1ccc(CC(C)CN2C[C@@H](C)O[C@@H](C)C2)cc1 (stereo not given in full) | 11.9 µM (active) | 11.9 µM (active) |  |  | inactive |  | inactive | 29.8 µM (active) |  |  |
| Nc1ccc(N)c([N+](=O)[O-])c1 | 32.5 µM (active) | inactive | inactive |  |  | inactive |  |  |  |  |
| CN1C(=O)C[C@@H](C(=O)N[C@@H](Cc2cnc[nH]2)C(=O)N2CCC[C@H]2C(N)=O)NC1=O | inactive |  | inactive | inactive | inactive | inactive | inactive | inactive | inactive | inactive |
| COc1cccc2c1[C@@H]1CN(CCCCn3c(=O)[nH]c4c(sc5ncc(-c6ccccc6)nc54)c3=O)C[C@@H]1CO2 | 11.9 µM (active) | 10.6 µM (active) |  |  |  |  | inactive |  |  |  |
| O=[N+]([O-])c1ccc(O)c2ncccc12 | 5.31 µM (active) | 4.73 µM (active) |  |  |  | 7.5 µM (active) |  |  |  |  |
| CC(C)C[C@@H]1NC(=O)[C@H](CCCN)NC(=O)[C@H](C(C)C)NC(=O)[C@@H]2CCCN2C(=O)[C@@H](Cc2ccccc2)NC(=O)[C@H](CC(C)C)NC(=O)[C@H](CCCN)NC(=O)[C@H](C(C)C)NC(=O)[C@@H]2CCCN2C(=O)[C@@H](Cc2ccccc2)NC1=O (cyclo(V[Orn]L[dF]PV[Orn]L[dF]P)) | 2.11 µM (active) | 0.841 µM (active) |  | 10.7 µM (active) |  | 1.88 µM (active) | inactive |  |  |  |
| CN1CC[C@H](c2c(O)cc(O)c3c(=O)cc(-c4ccccc4Cl)oc23)[C@H](O)C1 | 0.211 µM (active) | 0.15 µM (active) |  |  |  | 0.211 µM (active) |  |  |  |  |
| CN1CCN(CCCN2c3ccccc3Sc3ccc(Cl)cc32)CC1 | 6.68 µM (active) | 6.68 µM (active) |  |  |  |  | inactive | inactive |  |  |
| CCCCCCCCCCCCCCCCC(C(=O)O)C(O)(CC(=O)O)C(=O)O (stereo not given) | 26.6 µM (active) | 26.6 µM (active) |  | 26.8 µM (active) | inactive | inactive |  | inactive |  | inactive |
| CCCCC/C=C\C=C\C(=O)OCC | 31.9 µM (active) | 28.4 µM (active) |  | inactive | inactive |  | inactive |  |  | inactive |
| O=C(Nc1ccccc1)c1cc(Cl)ccc1O | 10.9 µM (active) | 5.45 µM (active) | inactive |  |  | 27.3 µM (active) |  |  |  |  |
| CCCCCCCCCCCC[n+]1ccc2ccccc2c1 | 7.5 µM (active) | 3.76 µM (active) |  | 2.13 µM (active) | 26.6 µM (active) | 10.6 µM (active) | inactive | 7.5 µM (active) |  |  |
| CN[C@H]1CC[C@@H](c2ccc(Cl)c(Cl)c2)c2ccc(S(N)(=O)=O)cc21 | 8.63 µM (active) | 4.33 µM (active) |  |  | inactive | 48.6 µM (active) | inactive | 68.6 µM (active) |  |  |
| CC(C)(C)c1ccc2c(S(=O)(=O)O)c(C(C)(C)C)ccc2c1 | inactive |  | inactive | inactive | inactive | inactive | inactive | inactive | inactive | inactive |
| CCN1\C(=C/C=C/C=C/c2sc3ccccc3[n+]2CC)Sc2ccccc21 | 5.96 µM (active) and 7.5 µM (active) | 2.37 µM (active) and 4.22 µM (active) |  | 67.4 nM (active) and 1.69 µM (active) | 11.9 µM (active) | 5.96 µM (active) and 10.6 µM (active) | inactive | 1.88 µM (active) |  |  |
